Compound activity deposited in PubChem by National Center for Advancing Translational Sciences (NCATS).
Sfp inh: qHTS Assay for Inhibitors of Bacillus subtilis Sfp phosphopantetheinyl transferase (PPTase); 4'-phosphopantetheinyl transferase ffp (Bacillus subtilis), Q9F4F7; Biochemical Sfp PPTase activity, qHTS; Potency, µM, for the others: largest response in the series, negative = inhibition, actives largely listed as inhibitors; actives 3.5% (n = 310,000);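 also: the enzyme is Sfp with the accession as filed and its product quenches rhodamine fluorescence; 0% = enzyme reaction without inhibitor and -100% = no enzyme wells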
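After 15 min at room temperature with compound, 15 nM Sfp received 5 uM rhodamine-CoA plus 12.5 uM BHQ-2-ybbR (50 mM Hepes pH 7.6, 10 mM MgCl2). Rate came from the fluorescence difference over 30 min, ex 525/em 598 nm.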
G9a block: qHTS Assay for Inhibitors of Histone Lysine Methyltransferase G9a; Histone-lysine N-methyltransferase EHMT2 (Homo sapiens), Q96KQ7; AID 504332, 2011; G9a H3K9 monomethylation, AlphaScreen, 2 h; actives 8.8% (n = 350,000); Potency, µM (top dose mostly 102 µM), for inactives: at the highest dose activity, negative = inhibition, most hits filed as inhibitors; also: % is scaled to controls: 0 for no effect and ±100 for the full control effect; nearly all actives have a fitted effect of over 75% in size
Target sequence (Q96KQ7 913-1193 limits assumed): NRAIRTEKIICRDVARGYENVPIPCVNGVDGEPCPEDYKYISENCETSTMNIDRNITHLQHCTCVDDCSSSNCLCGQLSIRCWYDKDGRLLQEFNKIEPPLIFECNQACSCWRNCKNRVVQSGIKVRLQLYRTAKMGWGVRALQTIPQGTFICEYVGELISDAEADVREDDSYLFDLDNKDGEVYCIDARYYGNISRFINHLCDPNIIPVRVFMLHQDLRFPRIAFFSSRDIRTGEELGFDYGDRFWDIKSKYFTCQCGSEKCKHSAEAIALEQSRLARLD
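Compounds were preincubated with 20 nM G9a for 15 min, after which biotinylated H3K9 peptide (500 nM) and SAM (20 uM) started a 2 h room-temperature reaction. Monomethylated product was quantified by antibody-based AlphaScreen chemiluminescence.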
HP1b binding inh: HTS for Inhibitors of HP1-beta Chromodomain Interactions with Methylated Histone Tails | actives 0.56% (n = 390,000) | Potency, µM (titrated, usually from 114 µM), for the others: top-dose activity change, negative = inhibition, most hits filed as inhibitors | AlphaScreen HP1-beta / biotin-H3K9me3 peptide binding; also: nearly all actives have a fitted effect of over 70% in size
Target sequence (P83916 whole entry, looked up): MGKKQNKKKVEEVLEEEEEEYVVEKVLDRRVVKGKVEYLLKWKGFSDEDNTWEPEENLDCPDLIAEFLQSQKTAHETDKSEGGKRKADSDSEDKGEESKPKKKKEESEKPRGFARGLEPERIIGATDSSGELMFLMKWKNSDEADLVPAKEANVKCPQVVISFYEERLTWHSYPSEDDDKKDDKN
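HP1-beta protein (50 nM final) preincubated 30 min at room temperature with biotinylated H3(1-18)K9me3 peptide (50 nM) in PBS pH 7.4, 0.01% Tween-20, then compound added for 30 min. AlphaScreen streptavidin donor/nickel chelate acceptor beads (10 ug/mL final), 30 min dark, luminescence read.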
PLK1 PBD inh: qHTS for Inhibitors of PLK1-PDB (polo-like kinase 1 - polo-box domain): Primary Screen; actives 2.8% (n = 360,000); Potency, µM, for inactives: max response, negative = inhibition, usual class: inhibitors; Serine/threonine-protein kinase PLK1 (Homo sapiens), P53350; Plk1 PBD binding of FITC phosphopeptide, fluorescence polarization; also: series mostly up to about 57 µM; % is scaled to controls: 0 for no effect and ±100 for the full control effect; nearly all actives have a fitted effect of over 65% in size
BAZ2B inh: qHTS Assay for Inhibitors of BAZ2B; AlphaScreen BAZ2B-H3K14Ac peptide displacement; Potency, µM (top dose mostly 114 µM), for the others: at the highest dose activity change, negative = inhibition, most hits filed as inhibitors; actives 4.4% (n = 360,000); AID 504333, 2011; also: % is scaled to controls: 0 for no effect and ±100 for the full control effect; nearly all actives have a fitted effect of over 60% in size
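In this displacement format the biotinylated H3(5-23) peptide acetylated at Lys14 serves as ligand at 50 nM, with BAZ2B at 50 nM in PBS pH 7.4 containing 0.01% Tween-20. Donor and acceptor beads are 10 ug/mL final.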
JMJD2A Tudor: qHTS Assay for Inhibitors of JMJD2A-Tudor Domain | AlphaScreen JMJD2A-Tudor / H3K4me3 peptide binding | Potency, µM (doses to about 114 µM), inactives show at the top dose activity change, negative = inhibition, actives largely listed as inhibitors | actives 4.4% (n = 390,000); also: % is scaled to controls: 0 for no effect and ±100 for the full control effect; nearly all actives have a fitted effect of over 50% in size
* hit, by the source's call; u = inconclusive; x = no result given; [ ] = remark or other dose. Most compounds without a hit are left out; they make up all but 12% or so of the library. Calls follow the shape of the dose curve; as a rule, active = well fitted curve in the direction sought with a large enough effect; inconclusive = small, poorly fitted or top-dose-only effect, or another doubt; inactive = no such curve, though single readings can be large; an effect the other way counts as inactive or inconclusive. Potency is read from the fitted curve at half-maximal effect.

SMILES	Sfp inh	G9a block	HP1b binding inh	PLK1 PBD inh	BAZ2B inh	JMJD2A Tudor
Nc1nc(Cl)nc2ccc(Br)cc12	9%	-6%[59 µM]	22%	17µM*	0%	-23%
O=C(CC1S/C(=N/N=C/C=C/c2ccccc2)NC1=O)Nc1ccc(C(=O)O)cc1 (stereo unspecified)	-5%	u	24%	-2%	79µM*	-17%
COc1ccc(CC(=O)NNC(=O)c2cc(C)[nH]n2)cc1	-15%	22%	15%	1%	-16%	u
COc1ccc(CNCc2cc(C)c(OC)cc2C)c(OC)c1	-11%	x	u	2%	50µM*	20µM*
Cc1ccc(-c2[nH]nc(N)c2N=Nc2ccccc2C)cc1	10%	u	u	0%	u	25µM*
CCOC(=O)c1sc(=S)n(-c2cc(F)ccc2F)c1N	56µM*	26%[0.501 µM]	-35%	u	-9%	u
Cc1ccc(-c2ccc(OCC(=O)N3CCOCC3)cc2)cc1	-21%	-7%[12.7 µM]	5%	-10%	7%	2%
O=C(NC(=S)Nc1ccc(Cc2ccncc2)cc1)c1ccc(F)cc1	50µM*	u	-12%	-12%	x	-15%
CC(=O)OCC1=C(C(=O)O)N2C(=O)C(NC(=O)c3ccc(COc4c(C)cccc4Cl)o3)C2SC1 (stereo unspecified)	63µM*	45µM*	10%	-15%	u	u
O=C(COc1ccc2oc(-c3ccco3)cc(=O)c2c1)N1CCCCC1	17%	u	u	-21%	50µM*	-2%[11.4 µM]
Cc1cc(NC(=O)C2CCCCC2C(=O)O)ccc1NC(=O)c1ccccc1 (stereo unspecified)	11%	58%	23%	-1%	-19%	-6%
Fc1ccc(-c2cc(-c3nc(-c4ccccc4)no3)[nH]n2)cc1	x	-3%[59 µM]	47%	x	4%	0%
O=C1NC(=O)c2cc(Nc3ccc(F)cc3)c(Nc3ccc(F)cc3)cc21	u	14µM*	x	x	x	x
COc1ccccc1CNS(=O)(=O)CCNCCc1ccccc1	x	x	21%	-10%	x	-11%
CCNC(=S)N/N=C/c1cn(Cc2ccc(F)cc2)c2ccccc12	-1%	8%[59 µM]	-11%	0%	u	u
COc1cccc(-c2nc(N3CCN(c4ccccc4)CC3)c3ccccc3n2)c1O	3%	-48%[59 µM]	u	-5%	-39%	u
Cn1c2ccccc2c(=O)c2ccc(C#Cc3ccc(N)cc3)cc21	-5%	50µM*	87%	19%	-26%	23%
C/C=C(\C=C\[C@@H](C)C/C=C/CC/C=C/C=C\C[C@@H](OC)/C(C)=C\C=C(C)C)CC(=O)O	1%	x	x	x	x	x
CC1(C)CC(=O)c2sc(NC(=O)CCS(=O)(=O)c3ccccc3)nc2C1	-9%	12%[59 µM]	27%	-5%	10%	-12%
COCc1cc(=O)[nH]c(SCCS(=O)(=O)c2ccc(C)cc2)n1	-8%	x	16%	-6%	20%	-6%
COc1ccc(S(=O)(=O)n2cnc3ccccc32)cc1OC	7%	71µM*	37%	1%	-7%	14%
COc1ccccc1N1CCN(C2CCN(C(=O)c3cccc(F)c3)CC2)CC1	-27%	8.9µM*	u	-7%	50µM*	28µM*
O=C(Nc1cccc(OC(F)(F)F)c1)C1Cc2c(-c3ccc4c(c3)OCO4)ccnc2O1 (stereo unspecified)	x	x	x	2%	x	x
